Measurements: PubChem BioAssay AID434970 (Sanford-Burnham Center for Chemical Genomics, 2010)
Screen size: about 11,000 compounds; about 310 (2.8%) were called active. No stated cut-off is given here; in the data, active means activity change below about -85%; inactive means the rest. Shown is part of a subset that was picked to be rich in actives. Starred links: 1 amine or outer side, 2 acyl side, 3 side chain; linkers in the order of their positions; H or OH if unused. Positions of bridges follow the written chain, without caps; N, C: chain ends. Non-standard residues stand in square brackets, D forms with d. Residues, ends and D or L forms follow the SMILES beside them. ξ: configuration not given here. hSer(Ph(2-I,4-NO2,6-CO)) = O=C([C@H](CCOc1c(I)cc([N+](=O)[O-])cc1C(=O)[*:3])N[*:1])[*:2]; ξD = NC(CC(=O)O)C(=O)O

tested on: intestinal alkaline phosphatase [Mus musculus]; assay: mouse intestinal phosphatase enzyme activation – biochemical, luminescence, single concentration, confirmation (AID 434970); conditions: purified mouse IAP, CDP-Star luminescence, 30 min, at 10 µM; activation factor: measured here: IAP activation factor, stronger effect = higher value; activity change, negative = activation: stronger effect = lower value

Structure (SMILES) | activation factor | activity change, negative = activation
N#Cc1ccc(NC(=O)Nc2ccc(Cl)cc2)cc1 | 1.73 | -72.5% (inactive)
Cc1ccc(Cn2nc(C)c(NC(=O)C3CC3)c2C)cc1 | 1.06 | -6.3% (inactive)
Cc1ccc(C2CC(=O)Oc3cc(C)cc(C)c32)cc1 (stereo unspecified) | 1.06 | -5.5% (inactive)
CCC(C)NCCOCCOc1ccc(F)cc1 (stereo unspecified) | 1.03 | -3.25% (inactive)
CCCc1c(NC(=O)Nc2ccc(F)cc2)cnn1-c1ccccc1 | 1.57 | -57.2% (inactive)
Fc1ccc2[nH]c3c(NCCN4CCOCC4)ncnc3c2c1 | 1.07 | -7.05% (inactive)
NC(=O)CSc1nnc(-c2cccnc2)n1CCc1ccccc1 | 0.957 | 4.35% (inactive)
O=C1CC(N2CCN(c3ccccc3F)CC2)C(=O)N1c1ccc2c(c1)OCCO2 (stereo unspecified) | 0.964 | 3.6% (inactive)
COc1cc(C(=O)NC2CC3CCCC(C2)N3CC(=O)Nc2ccccc2)cc(OC)c1OC (stereo unspecified) | 1.07 | -6.8% (inactive)
CC(C)CCNC(=O)Nc1ccc2c(c1)N(C)C(=O)CS2 | 1.53 | -52.8% (inactive)
COc1ccc(N2C(=O)C3CCCN3C2c2ccccc2)cc1Cl (stereo unspecified) | 0.895 | 10.5% (inactive)
O=C(Nc1ccc(Br)c(Cl)c1)C1CC1 | 1.01 | -1.05% (inactive)
CCOC(=O)C1=CN(CC)S(=O)(=O)NC1c1ccc(F)c(Cl)c1 (stereo unspecified) | 1.1 | -9.6% (inactive)
CC(C)Oc1cccc(C(=O)Nc2ccc(N3CCN(S(C)(=O)=O)CC3)cc2)c1 | 1.1 | -10.2% (inactive)
COc1cccc(NC(=O)CN(c2cccc(C(F)(F)F)c2)S(C)(=O)=O)c1 | 1.12 | -12.2% (inactive)
Cn1c(=O)c2c(nc(SCC(=O)N3CCCCCC3)n2C)n(C)c1=O | 1.08 | -7.85% (inactive)
COc1ccc(C(=O)NNC(=S)NC(=O)c2cc(-c3ccccc3)nc3ccccc23)cc1 | 0.848 | 15.2% (inactive)
O=C(CCl)Oc1ccc2occ(C(=O)c3cccs3)c2c1 | 0.89 | 11% (inactive)
Cc1ccccc1NC(=S)NCCC(c1ccccc1)c1ccccc1 | 1.96 | -96% (active)
Cc1c(Cl)cccc1NC(=O)CCN1CCCCCC1 | 0.984 | 1.6% (inactive)
Cc1sc2nc(CN3CCOCC3)nc(NS(=O)(=O)c3ccc4c(c3)OCCO4)c2c1C | 0.956 | 4.4% (inactive)
CCNC(=O)C1CCN(S(=O)(=O)c2ccc(F)cc2)CC1 | 0.998 | 0.15% (inactive)
O=C1CN=C(Nc2ccccc2Cl)N1Cc1ccc2c(c1)OCO2 | 1.07 | -7.1% (inactive)
O=C(O)C1C2C=CC(O2)C1C(=O)NCCC1=CCCCC1 (stereo unspecified) | 1.12 | -12.2% (inactive)

Structure (SMILES) | activation factor | activity change, negative = activation
COc1cccc(NC(=O)NCCCCc2ccccc2)c1 | 2.16 | -116% (active)
Cc1ccc(S(=O)(=O)N2CCC(C(=O)Nc3ccc(C(C)C)cc3)CC2)cc1 | 3.49 | -249% (active)
O=C(Nc1ccc(Cl)cc1)Nc1cc(S(=O)(=O)N2CCOCC2)ccc1N1CCCC1 | 2.15 | -116% (active)
CCn1cc(CN2CCC(C(=O)Nc3cccc(-c4cccc(F)c4)c3)CC2)cn1 | 2.66 | -166% (active)
C#CCOCCOCCOCCNc1nc(N2CCN(C(=O)CCCCCCCCCCNC(=O)Cn3cc(CCCCCN)nn3)CC2)nc(N2CCN(C(=O)CCCCCCCCCCNC(=O)[C@@H](CCSC)n3cc(CCO)nn3)CC2)n1 | 3.56 | -256% (active)
CCn1nnnc1SCC(=O)Nc1cc(C)on1 | 0.966 | 3.35% (inactive)
CC(=O)c1ccc2c(c1)N(C)c1ccccc1S2 | 0.875 | 12.5% (inactive)
Cc1c(Cl)cccc1NC(=S)NCCC(C)C | 1.19 | -19.2% (inactive)
Cc1ccccc1-c1cc(C(=O)NCc2cccc(Br)c2)n(CC2CC(c3cccnc3)=NO2)n1 (stereo unspecified) | 1.56 | -55.5% (inactive)
COc1ccc(-c2noc(CCC(=O)N3CCN(c4ccc(F)cc4)CC3)n2)cc1 | 1.1 | -10.3% (inactive)
C=CCN1C2CCCC1CC(NC(=O)Nc1cccc(C(C)=O)c1)C2 (stereo unspecified) | 0.972 | 2.8% (inactive)
Cc1ccccc1C1C(C#N)=C2N=C(N)c3c(sc4c3CCCCC4)N2C2=C1C(=O)CCC2 (stereo unspecified) | 0.831 | 16.9% (inactive)
Cc1ccc(NC(=O)C2CCN(S(=O)(=O)c3ccc(N4CCCC4=O)cc3)CC2)cc1Cl | 1.79 | -79.3% (inactive)
CN(Cc1ccccc1)C(=O)Cn1cccc1C(=O)c1ccccc1 | 1.13 | -13.4% (inactive)
COc1ccc(NC(=O)Nc2ccc3c(c2)N(C)C(=O)CS3)cc1Cl | 1.91 | -90.9% (inactive)
FC(F)Sc1ccc(NC(=S)NCc2ccccc2)cc1 | 1.27 | -26.5% (inactive)
COc1ccc(NC(=O)Nc2ccccc2)cc1S(=O)(=O)N1CCCCC1 | 2.87 | -187% (active)
CC[C@]1(C(=O)OC)[C@H]2C(=O)N(C)C(=O)[C@H]2[C@H]2CN(C)C(=NC3CCCCC3)N21 | 0.984 | 1.6% (inactive)
CCc1ccc(NC(=O)C2CC(=O)N(C(C)C)C2)cc1 (stereo unspecified) | 0.925 | 7.45% (inactive)
C[C@H](CO)N1C[C@H](C)[C@@H](CN(C)C(=O)Nc2ccc(C(F)(F)F)cc2)Oc2ccc(NC(=O)NC3CCCCC3)cc2C1=O | 1.76 | -76.3% (inactive)
Cc1cc(C(F)F)nn1CC(=O)N1CCSCC1 | 0.984 | 1.65% (inactive)
COc1ccccc1C(CC(=O)Nc1ccc(Cl)cc1)c1ccc(OC(C)C)cc1 (stereo unspecified) | 1.91 | -90.9% (active)
C[C@@H]1NC(=O)c2cc([N+](=O)[O-])cc(I)c2OCC[C@@H](C(=O)NC(CC(=O)O)C(N)=O)NC(=O)[C@H](CC(N)=O)NC1=O (stereo partly specified) (AN[hSer(Ph(2-I,4-NO2,6-CO))][ξD]-NH2; lactam N-3) | 1.15 | -14.8% (inactive)
S=C(NCc1ccccc1)Nc1ccc(Oc2ccccc2)cc1 | 1.49 | -49% (inactive)
